The values below come from the supplement of paper PMC11417369.

The full ranking holds about 25,000 sequences; the median of “ln(normalized median fluorescence intensity)” is about 9.7, and the highest 2% start at about 11. The entries come from a sample that favours the highest values as a whole.

The test system of this assay is PfAP2-HC AP2 domain (GST-tagged). Kind of assay: gcPBM binding intensity (ln(normalized median fluorescence intensity)); higher = stronger DNA binding. In outline:
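The binding buffer was 1× PBS containing 1% milk, 0.2 mg/ml BSA, 0.5% salmon testes DNA and 0.03% Triton X-100. In it, GST-tagged P. falciparum DNA-binding domains expressed in E. coli were applied for 1 h to an Agilent 4 × 180k array of primer-extended double-stranded 36-bp intergenic genomic probes plus negative controls. Binding intensity, read with Alexa488 anti-GST antibody and a 488 nm scan, is the highest Masliner-normalised natural-log median intensity across replicate spots of either probe orientation.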
“TGTCATGATACATACACACACATACCCATACCCATA [CACACA_site5211]”: the “gcPBM binding intensity (ln)” value is 10.6.
For “AATCACAACAGACACACACACAAAAAAAAAAAAAAA [CACACA_site1442]”, the “gcPBM binding intensity (ln)” value was 10.1.
“TATTTCATCTTTTAAGAAGGTACCCATATGTCATAT [GTGCAC_negctrl_site403]”: the “gcPBM binding intensity (ln)” value is 9.57.
Then “AAAAAAAAAAAAAACACACACACAATAGTATATAAA [CACACA_site957]”, with 10.3; and “CACACGCACGAACACACACACATATAAATATAAATA [CACACA_site6299]”, with 10.2; and “TTTTTTTTTCTCCATACACACTTGATAAAACTTTTT [CACACA_site4512]”, with 9.64.
Take “TAAAACAAAATAACATGTACAAAAAAAAAAAAAAAA [XGTACX_site2915]”: the “gcPBM binding intensity (ln)” value worked out at 9.24.
In the case of “TATATATATGGACACACACACATATAAATAAATAAA [CACACA_site4406]”, the “gcPBM binding intensity (ln)” value amounted to 10.7.
Then “ATTCTATATATATAAACACACAAATATTTTTATATA [CACACA_site1677]”, with 9.65; and “AGGTTATATATGAACAAAAATAAAATATTCATAGGC [TGCATGCA_negctrl_site46]”, with 9.77.
Consider “AGAGAGAAAGCTATAACATGCAACAATTTTTAGAAA [TGCATGCA_site95]”, for which the “gcPBM binding intensity (ln)” value is 9.63.
With “TACATAAATTAAAACACACACACACTAATAAAAAAA [CACACA_site8712]” the figure was 11.3.
With “TACTTACCAAAATACACACACACACCCAATATATAA [CACACA_site1871]” the figure was 10.5; with “CATATATATAAATACACACACACACCCCTTATAATT [CACACA_site4064]”, 10.6.
With “TATAATTTAAAATACACACACATATATATAATATAT [CACACA_site2000]” the figure was 10.1; with “ATCATTTGCATACGCACACACACATAAAAAGAAAAA [CACACA_site355]”, 10.9.
For the sequence “ATTTGGCATAGACACACACACACACGCACGCACATA [CACACA_site6424]”, the “gcPBM binding intensity (ln)” value turned out to be 11.1.
With “AAAAAAAAAAAAAAAACACACATACCCATATATTTT [CACACA_site6013]” the figure was 9.85; with “AAAAAAAAAAAAAAAAAAAAATATATATATATATAT [GTGCAC_negctrl_site426]”, 9.47; with “CACAAACAAAAACACACACACACACCGACAAAAATG [CACACA_site5362]”, 10.6.
With “CATTATAAGAAACACACACACATATATATATATATA [CACACA_site1051]” the figure was 10.1; with “CGTAGCCGCACTAACACACACAAATATACGCAATCA [CACACA_site2898]”, 10.1; with “ATATATAGGTTCCCTTTTCTTTTTTTTTTTTTTTTT [CACACA_negctrl_site1159]”, 9.39.
Then “TATACTCATGGACACACACACATACACAGACATACA [CACACA_site5024]”, with 10.4; and “TTTCACATATATATGGTGCATATTTTATGTGTAAAT [GTGCAC_site9937]”, with 9.7.
“AGGATATATAAGTATACACACATATTTATATTTATA [CACACA_site6239]”: the “gcPBM binding intensity (ln)” value is 9.75.
As to “TCAAAAATAAAGATCACACATATATATATATATATA [CACACA_site4381]”, the “gcPBM binding intensity (ln)” value was determined as 9.73.
Then “TATAATTATATAAATTGTACATAAAAAGTTTTTACT [XGTACX_site3621]”, with 9.45; and “TACCAAAATAGACACACACACAAAATATGTAAATAT [CACACA_site6963]”, with 11; and “CATATATGTGATAACACGCACACAAATGTATAGAAT [CACACA_site2594]”, with 10.4.
With “TAAATAAAAAAACACACACACATATATATATATATA [CACACA_site2269]” the figure was 11.4.
Regarding “TGTTGCAAAACAAAAAAAAAAAAAAAAAATAATAAT [CACACA_negctrl_site1642]”, the “gcPBM binding intensity (ln)” value is 9.52.
Then “ACCATACATACATACACACACACACCCATATATATA [CACACA_site2917]”, with 10.6; and “AGCAACCCCCTAGCTACACACATATAGATATAAATA [CACACA_site6577]”, with 10.6; and “TAAAAAGGAAAACACACACACACATATATATATATA [CACACA_site3588]”, with 11.4.
On to “ATTTCATACAGACACACACACAAACAAACATATATA [CACACA_site979]”, for which the “gcPBM binding intensity (ln)” value was determined as 11.2.
Then “ATATATTTATATATATGTACATATTATGTTAAGAAA [XGTACX_site1111]”, with 9.69.
With TTTGTTTGTAAAATGTTGCACTTTCTTTTGCTGATA, the “gcPBM binding intensity (ln)” value was 9.66.
With “TTTTTAAAAATATACACACACAGATATTATAGATAT [CACACA_site6511]” the figure was 10.1; with “ATAATTTGGAAACACACACACACACCCACATATATA [CACACA_site2286]”, 10.5.
As to “ATGTACCTATTTCATACACACACACCCACAAACAAA [CACACA_site8232]”, the “gcPBM binding intensity (ln)” value was determined as 10.4.
Then “TTCAAAAATATATAATGTACACAAATATAAAAGAAT [XGTACX_site1944]”, with 9.81; and “CTTATCAAAAAAAAAGCATGCCACAGGCAAAAGGTA [TGCATGCA_site574]”, with 9.71.
Take “TAAGTATACTCATACACACACACACTAGAAAAAAAA [CACACA_site4397]”: the “gcPBM binding intensity (ln)” value worked out at 10.4.
Regarding “ATAAACATATCAATATGTACATATTTTTGTTTGTAT [XGTACX_site7018]”, the “gcPBM binding intensity (ln)” value turned out to be 9.77.
“GATATATATTAATATACACACACACCGATATATATA [CACACA_site8462]”: the “gcPBM binding intensity (ln)” value was 10.2.
Then “TGAACACAGACAAATACACACAAAAAAAATAAATAA [CACACA_site4298]”, with 10.
Then “AAAAATAAATAAGACACACACAAAAAAAAAAAAAAA [CACACA_site1432]”, with 9.87; and “AAGAAAAAATGATGAATAGAGATCAAATCTATATAT [TGCATGCA_negctrl_site29]”, with 9.65; and “AAAGGTGTATTTAATACACACGTGTCATTAAAATTG [CACACA_site4508]”, with 9.71.
With “CACGCATACAGACACACACACACACCCATATATATA [CACACA_site636]” the figure was 10.6; with “ACAAATAAATAAATATGTACTTAATTATATAATTGA [XGTACX_site5626]”, 9.5; with “GCGAAATATTATTATAGTATACAAATACTTCTATGA [CACACA_negctrl_site197]”, 9.51.
In the case of “TTGTAGGAATTTATTTTGACTGATAATTAATACGTT [GTGCAC_negctrl_site46]”, the “gcPBM binding intensity (ln)” value came out at 9.47.
Then “TGCAACAAAATAAACACACACACACCCCCACAAAAA [CACACA_site3388]”, with 10.6; and “AATAAATTGAAACACACACACACATATATATATATA [CACACA_site848]”, with 11.2; and “TATATATATATATATACACACACACCCATATATATA [CACACA_site8812]”, with 10.3.
